# Laboratory results taken from the supplement of paper PMC8728848.
# This excerpt belongs to a sample that is enriched for the strongest signals.
# B1: CcfD (Bacteroides vulgatus), A6KYX8 (protein)
# chain: MKYKNYFKSIIYLALGAFTLGSCEDFLDRQEDEKLTFDKIWESRNTTQQYWLNAMSFLPNENGSLQGDTEPYLGASDECTIAYDRQYRWINFGTWNPSQVPYYKMDHYYKGIRECNIFLQNVYKCSDPLVTKDQLDEWYWQTRFARAYYYFLMMRDYGPVFLLGDDLLDFTASTEELYRPRNTWDQCVNYVVSEMTQCAESGVVLQQSDLPAAKWGLATVGTCHAVISRLLLYSARPLFNGNKLYSTVKNPDAPDFPELSGVKLFPELDNTKWQKAAEAAKKLIDNPCYELYRAGNDNPYEDYYGVTHETWNKELIWTDRYNGLFSWGVGTVPTGVAGTAYGAVGPTQALVDAYAMNTGWYPITGYEADGTPIVEPLSGYELASELEKSSWIYPSGGWSNKADFEIEAPNMYKDREPRFYVTVFFGGNQWLHGNSATSISFAKGGNGNKSHDYPKSGYLCNRFYDHKLNSSEGQWGNITFPVFRLGEIYLNFIEAVLECKKNGVALDPSYEALAMEKWADLRKRAGLDPITSIYGQVSTEELIQLCRKERQIELAFERHRYFDTRTWMIATQTDNGKMYGMNTSCPLDAGMKGTETPDGFWERTAFETRVFQNKHYLYPFSQRELDRNKLLTQNYGW
# How the values were obtained:
# Assay in all cases: glycan array binding signal (z-score within array); higher = stronger binding
# Conditions in all cases: glycan notation: IUPAC condensed, linker removed
# [1] = target: Fuc(a1-2)Gal(b1-4)Fuc(a1-3)]GlcNAc(b1-2)Man(a1-3)[Fuc(a1-2)Gal(b1-4)[Fuc(a1-3)]GlcNAc(b1-2)Man(a1-6)]Man(b1-4)GlcNAc(b1-4)GlcNAc
# Procedure, shortened: (§1)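 The Consortium for Functional Glycomics database supplied 3228 glycan arrays, of which those lacking an available protein sequence were dropped. The binding signal, a within-array Z-score, was averaged across arrays of the same protein sequence and across linkers. Negative scores can be read as non-binding.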
# [2] = target: Fuc(a1-2)Gal(b1-4)GlcNAc(b1-2)Man(a1-3)[Fuc(a1-2)Gal(b1-4)GlcNAc(b1-2)Man(a1-6)]Man(b1-4)GlcNAc(b1-4)GlcNAc
# Procedure, shortened: as §1
# [3] = target: Fuc(a1-2)Gal(b1-4)GlcNAc(b1-3)Gal(b1-4)GlcNAc(b1-2)Man(a1-3)[Fuc(a1-2)Gal(b1-4)GlcNAc(b1-3)Gal(b1-4)GlcNAc(b1-2)Man(a1-6)]Man(b1-4)GlcNAc(b1-4)GlcNAc
# Procedure, shortened: as §1
# [4] = target: Fuc(a1-2)Gal(b1-4)GlcNAc(b1-6)GalNAc
# Procedure, shortened: as §1
# [5] = target: Fuc(a1-2)Gal(b1-4)GlcNAc6S
# Procedure, shortened: as §1
# [6] = target: Fuc(a1-2)Gal(b1-4)[Fuc(a1-3)]GlcNAc(b1-3)GalNAc
# Procedure, shortened: as §1
# [7] = target: Fuc(a1-2)[Gal(a1-3)]Gal(b1-3)GlcNAc(b1-2)Man(a1-3)[Fuc(a1-2)[Gal(a1-3)]Gal(b1-3)GlcNAc(b1-2)Man(a1-6)]Man(b1-4)GlcNAc(b1-4)GlcNAc
# Procedure, shortened: as §1
# [8] = target: Fuc(a1-2)[Gal(a1-3)]Gal(b1-4)GlcNAc(b1-2)Man
# Procedure, shortened: as §1
# [9] = target: Fuc(a1-2)[GalNAc(a1-3)]Gal(b1-3)GlcNAc(b1-6)GalNAc
# Procedure, shortened: as §1
# [10] = target: Fuc(a1-2)[GalNAc(a1-3)]Gal(b1-4)GlcNAc(b1-2)Man(a1-3)[Fuc(a1-2)[GalNAc(a1-3)]Gal(b1-4)GlcNAc(b1-2)Man(a1-6)]Man(b1-4)GlcNAc(b1-4)GlcNAc
# Procedure, shortened: as §1
# [11] = target: Fuc(a1-2)[GalNAc(a1-3)]Gal(b1-4)GlcNAc(b1-3)[Fuc(a1-2)[GalNAc(a1-3)]Gal(b1-4)GlcNAc(b1-6)]GalNAc
# Procedure, shortened: as §1
# [12] = target: Fuc(a1-3)[Gal3S(b1-4)]Glc
# Procedure, shortened: as §1
# [13] = target: Gal(a1-3)Gal
# Procedure, shortened: as §1
# [14] = target: Gal(a1-3)Gal(b1-4)[Fuc(a1-3)]GlcNAc
# Procedure, shortened: as §1
# [15] = target: Gal(b1-3)[Fuc(a1-4)]GlcNAc
# Procedure, shortened: as §1
# [16] = target: Gal(b1-4)GalNAc(b1-3)[Fuc(a1-2)]Gal(b1-4)GlcNAc
# Procedure, shortened: as §1
# [17] = target: Gal(b1-4)GlcNAc(b1-2)Man(a1-3)Man(b1-4)GlcNAc(b1-4)GlcNAc
# Procedure, shortened: as §1
# [18] = target: Gal(b1-4)GlcNAc(b1-2)[Gal(b1-4)GlcNAc(b1-4)]Man(a1-3)[GlcNAc(b1-4)][Gal(b1-4)GlcNAc(b1-2)[Gal(b1-4)GlcNAc(b1-6)]Man(a1-6)]Man(b1-4)GlcNAc(b1-4)GlcNAc
# Procedure, shortened: as §1
# [19] = target: Gal(b1-4)GlcNAc(b1-3)Gal(b1-3)GlcNAc
# Procedure, shortened: as §1
# [20] = target: Gal(b1-4)GlcNAc(b1-3)Gal(b1-4)GlcNAc(b1-3)Gal(b1-4)GlcNAc
# Procedure, shortened: as §1
# [21] = target: Gal(b1-4)GlcNAc(b1-3)Gal(b1-4)GlcNAc(b1-3)Gal(b1-4)GlcNAc(b1-3)Gal(b1-4)GlcNAc(b1-2)Man(a1-3)[Gal(b1-4)GlcNAc(b1-3)Gal(b1-4)GlcNAc(b1-3)Gal(b1-4)GlcNAc(b1-3)Gal(b1-4)GlcNAc(b1-2)Man(a1-6)]Man(b1-4)GlcNAc(b1-4)[Fuc(a1-6)]GlcNAc
# Procedure, shortened: as §1
# [22] = target: GalNAc(b1-4)GlcNAc(b1-2)Man
# Procedure, shortened: as §1
binder,measurement,setting,value
B1,glycan array binding signal (z-score),[1],2
same,glycan array binding signal (z-score),[2],4.7
same,glycan array binding signal (z-score),[3],4.15
same,glycan array binding signal (z-score),[4],0.552
same,glycan array binding signal (z-score),[5],1.84
same,glycan array binding signal (z-score),[6],0.374
same,glycan array binding signal (z-score),[7],3.23
same,glycan array binding signal (z-score),[8],-0.282
same,glycan array binding signal (z-score),[9],-0.82
same,glycan array binding signal (z-score),[10],4.4
same,glycan array binding signal (z-score),[11],0.323
same,glycan array binding signal (z-score),[12],-0.429
same,glycan array binding signal (z-score),[13],0.343
same,glycan array binding signal (z-score),[14],0.14
same,glycan array binding signal (z-score),[15],-0.269
same,glycan array binding signal (z-score),[16],-0.749
same,glycan array binding signal (z-score),[17],3
same,glycan array binding signal (z-score),[18],-0.683
same,glycan array binding signal (z-score),[19],-0.932
same,glycan array binding signal (z-score),[20],-1.02
same,glycan array binding signal (z-score),[21],0.003
same,glycan array binding signal (z-score),[22],-0.896
